Measurements: publication PMC7862700, “An all-to-all approach to the identification of sequence-specific readers for epigenetic DNA modifications on cytosine”

Key:
Assay in all cases: DAPPL (digital affinity profiling via proximity ligation, sequencing); 10 mM Tris-HCl pH 7.5, 50 mM NaCl, 1 mM DTT, 4% glycerol, room temperature, 30 min; GST-TFs on glutathione beads, 16-mer random dsDNA library, 0.1% formaldehyde crosslink after washing; high values mean tight binding
FLI1 = biological target: T1, FLI1 (Homo sapiens, UniProt Q01543 1-452); conditions: protein: recombinant; tags: N-terminal GST; dsDNA, one strand shown
T1 sequence: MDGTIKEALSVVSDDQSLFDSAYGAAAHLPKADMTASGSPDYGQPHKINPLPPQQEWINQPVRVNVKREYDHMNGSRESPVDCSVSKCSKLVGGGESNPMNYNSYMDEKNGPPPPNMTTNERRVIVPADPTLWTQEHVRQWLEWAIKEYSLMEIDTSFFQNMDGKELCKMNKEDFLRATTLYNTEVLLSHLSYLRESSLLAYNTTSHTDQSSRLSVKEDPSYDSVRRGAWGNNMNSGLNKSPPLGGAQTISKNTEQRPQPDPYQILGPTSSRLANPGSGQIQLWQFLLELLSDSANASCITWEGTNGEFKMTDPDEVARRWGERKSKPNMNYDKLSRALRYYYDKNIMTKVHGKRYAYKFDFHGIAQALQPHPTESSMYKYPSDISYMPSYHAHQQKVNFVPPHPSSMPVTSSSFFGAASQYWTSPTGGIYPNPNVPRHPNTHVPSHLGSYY
Procedure, shortened: (§1)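 Sequencing on an Illumina NextSeq500 followed washing, crosslinking with 0.1% formaldehyde, proximity ligation (BsaI/T4 ligase, 1 h, 37 °C) and PCR amplification of pools that had been incubated for 30 min at room temperature with 200 nmole of a random double-stranded 16-mer DNA library in Tris/NaCl/DTT/glycerol buffer. Each pool held DNA-barcoded human transcription factors, expressed in yeast as GST fusions and captured on glutathione beads, plus a tag-only sample. Binding signal is a hexamer's read frequency for a factor divided by its frequency in the tag-only sample.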

ELK1 = biological target: T2, ELK1 (Homo sapiens, UniProt P19419 1-428); conditions: protein: recombinant; tags: N-terminal GST; dsDNA, one strand shown
T2 sequence: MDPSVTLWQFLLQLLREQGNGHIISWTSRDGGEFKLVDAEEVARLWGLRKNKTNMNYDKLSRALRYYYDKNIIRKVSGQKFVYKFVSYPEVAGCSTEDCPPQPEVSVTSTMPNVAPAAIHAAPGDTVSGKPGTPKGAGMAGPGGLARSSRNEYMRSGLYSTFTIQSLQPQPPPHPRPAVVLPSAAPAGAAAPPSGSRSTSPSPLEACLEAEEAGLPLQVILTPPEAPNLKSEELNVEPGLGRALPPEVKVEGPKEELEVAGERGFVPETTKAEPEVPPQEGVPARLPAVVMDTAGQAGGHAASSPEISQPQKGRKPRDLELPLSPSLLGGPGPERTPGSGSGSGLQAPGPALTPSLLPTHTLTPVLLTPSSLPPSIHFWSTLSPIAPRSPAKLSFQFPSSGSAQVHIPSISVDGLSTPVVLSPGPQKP
Procedure, shortened: as §1

GABPA = biological target: T3, GABPA (Homo sapiens, UniProt Q06546 1-454); conditions: protein: recombinant; tags: N-terminal GST; dsDNA, one strand shown
T3 sequence: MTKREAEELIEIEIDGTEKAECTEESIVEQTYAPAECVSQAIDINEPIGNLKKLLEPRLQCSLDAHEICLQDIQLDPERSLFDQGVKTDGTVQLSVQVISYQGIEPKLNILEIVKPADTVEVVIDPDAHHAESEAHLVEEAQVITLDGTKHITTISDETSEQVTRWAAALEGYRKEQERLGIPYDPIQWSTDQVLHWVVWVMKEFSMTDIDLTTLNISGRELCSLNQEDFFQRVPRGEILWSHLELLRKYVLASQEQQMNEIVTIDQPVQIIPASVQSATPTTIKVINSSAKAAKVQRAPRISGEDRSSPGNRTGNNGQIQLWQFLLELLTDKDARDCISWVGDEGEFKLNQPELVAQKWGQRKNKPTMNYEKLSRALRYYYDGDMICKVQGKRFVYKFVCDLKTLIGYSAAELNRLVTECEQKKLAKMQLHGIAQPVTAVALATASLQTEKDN
Procedure, shortened: as §1

ERG = biological target: T4, ERG (Homo sapiens, UniProt P11308 1-479); conditions: protein: recombinant; tags: N-terminal GST; dsDNA, one strand shown
T4 sequence: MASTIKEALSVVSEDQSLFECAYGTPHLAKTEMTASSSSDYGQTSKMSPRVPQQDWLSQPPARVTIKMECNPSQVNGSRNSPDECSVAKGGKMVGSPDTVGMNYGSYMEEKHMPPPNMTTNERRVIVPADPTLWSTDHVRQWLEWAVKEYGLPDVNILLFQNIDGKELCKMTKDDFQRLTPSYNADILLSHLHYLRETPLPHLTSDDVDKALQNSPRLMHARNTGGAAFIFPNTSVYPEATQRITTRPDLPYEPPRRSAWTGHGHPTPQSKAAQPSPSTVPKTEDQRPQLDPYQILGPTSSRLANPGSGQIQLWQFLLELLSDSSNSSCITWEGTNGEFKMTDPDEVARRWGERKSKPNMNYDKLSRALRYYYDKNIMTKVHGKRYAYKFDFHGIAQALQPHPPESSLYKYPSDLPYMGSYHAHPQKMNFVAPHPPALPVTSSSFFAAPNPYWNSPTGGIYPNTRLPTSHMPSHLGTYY
Procedure, shortened: as §1

ELF1 = ELF1 (Homo sapiens, UniProt P32519 1-619); conditions: protein: recombinant; tags: N-terminal GST; dsDNA, one strand shown
Procedure, shortened: as §1

EHF = biological target: T5, EHF (Homo sapiens, UniProt Q9NZC4 1-300); conditions: protein: recombinant; tags: N-terminal GST; dsDNA, one strand shown
T5 sequence: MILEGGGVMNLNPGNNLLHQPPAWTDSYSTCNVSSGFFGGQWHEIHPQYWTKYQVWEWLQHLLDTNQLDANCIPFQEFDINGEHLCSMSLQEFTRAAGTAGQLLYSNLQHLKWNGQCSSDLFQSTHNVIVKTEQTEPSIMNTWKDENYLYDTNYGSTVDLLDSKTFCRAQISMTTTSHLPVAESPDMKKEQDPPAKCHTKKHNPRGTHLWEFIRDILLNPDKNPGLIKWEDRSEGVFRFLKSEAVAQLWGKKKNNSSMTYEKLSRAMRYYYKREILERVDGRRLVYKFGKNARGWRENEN
Procedure, shortened: as §1

SPI1 = SPI1 (Homo sapiens, UniProt P17947 1-270); conditions: protein: recombinant; tags: N-terminal GST; dsDNA, one strand shown
Procedure, shortened: as §1

SPIB = SPIB (Homo sapiens, UniProt Q01892 1-262); conditions: protein: recombinant; tags: N-terminal GST; dsDNA, one strand shown
Procedure, shortened: as §1

ELK3 = biological target: T6, ELK3 (Homo sapiens, UniProt P41970 1-407); conditions: protein: recombinant; tags: N-terminal GST; dsDNA, one strand shown
T6 sequence: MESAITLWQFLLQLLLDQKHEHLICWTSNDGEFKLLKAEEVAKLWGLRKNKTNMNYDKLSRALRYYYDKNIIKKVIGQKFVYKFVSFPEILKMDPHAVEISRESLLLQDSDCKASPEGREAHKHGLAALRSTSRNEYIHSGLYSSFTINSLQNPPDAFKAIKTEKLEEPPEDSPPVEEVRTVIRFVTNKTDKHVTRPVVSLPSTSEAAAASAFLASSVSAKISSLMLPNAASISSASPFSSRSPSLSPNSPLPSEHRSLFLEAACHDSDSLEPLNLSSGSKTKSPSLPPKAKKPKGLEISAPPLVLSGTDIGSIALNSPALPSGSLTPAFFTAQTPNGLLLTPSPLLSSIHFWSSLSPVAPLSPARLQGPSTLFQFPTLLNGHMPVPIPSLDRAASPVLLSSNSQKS
Procedure, shortened: as §1

FEV = biological target: T7, FEV (Homo sapiens, UniProt Q99581 1-238); conditions: protein: recombinant; tags: N-terminal GST; dsDNA, one strand shown
T7 sequence: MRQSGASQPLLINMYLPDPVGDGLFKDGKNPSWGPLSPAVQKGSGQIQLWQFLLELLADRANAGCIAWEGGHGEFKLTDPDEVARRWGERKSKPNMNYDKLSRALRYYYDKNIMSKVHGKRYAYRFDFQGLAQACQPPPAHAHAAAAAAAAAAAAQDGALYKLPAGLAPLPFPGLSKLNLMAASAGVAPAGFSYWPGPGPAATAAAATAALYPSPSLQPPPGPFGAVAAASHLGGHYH
Procedure, shortened: as §1

ETV5 = ETV5 (Homo sapiens, UniProt P41161 1-510); conditions: protein: recombinant; tags: N-terminal GST; dsDNA, one strand shown
Procedure, shortened: as §1

HSF1 = HSF1 (Homo sapiens, UniProt Q00613 1-529); conditions: protein: recombinant; tags: N-terminal GST; chain copies: 3; dsDNA, one strand shown
Procedure, shortened: as §1

SPIC = biological target: T8, SPIC (Homo sapiens, UniProt Q8N5J4 1-248); conditions: protein: recombinant; tags: N-terminal GST; dsDNA, one strand shown
T8 sequence: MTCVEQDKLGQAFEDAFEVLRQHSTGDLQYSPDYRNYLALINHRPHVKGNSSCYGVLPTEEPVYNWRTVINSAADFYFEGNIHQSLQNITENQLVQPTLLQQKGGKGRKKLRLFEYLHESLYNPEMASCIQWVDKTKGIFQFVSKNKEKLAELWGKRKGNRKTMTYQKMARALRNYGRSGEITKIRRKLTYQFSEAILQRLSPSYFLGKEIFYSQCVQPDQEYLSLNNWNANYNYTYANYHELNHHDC
Procedure, shortened: as §1

ELF4 = ELF4 (Homo sapiens, UniProt Q99607 1-663); conditions: protein: recombinant; tags: N-terminal GST; dsDNA, one strand shown
Procedure, shortened: as §1

ELK4 = biological target: T9, ELK4 (Homo sapiens, UniProt P28324-2 1-405); conditions: protein: recombinant; tags: N-terminal GST; dsDNA, one strand shown
T9 sequence: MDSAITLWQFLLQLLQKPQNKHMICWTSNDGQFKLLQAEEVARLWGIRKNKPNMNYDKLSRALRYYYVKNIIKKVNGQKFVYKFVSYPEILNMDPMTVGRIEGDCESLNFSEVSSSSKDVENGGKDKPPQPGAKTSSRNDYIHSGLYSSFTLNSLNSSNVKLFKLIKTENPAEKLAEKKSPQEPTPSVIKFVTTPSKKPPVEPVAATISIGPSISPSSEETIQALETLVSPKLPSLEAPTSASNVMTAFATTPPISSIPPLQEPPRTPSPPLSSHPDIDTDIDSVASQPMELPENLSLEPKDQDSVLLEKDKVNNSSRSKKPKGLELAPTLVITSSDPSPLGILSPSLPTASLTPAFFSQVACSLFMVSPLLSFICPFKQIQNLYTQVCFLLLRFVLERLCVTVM
Procedure, shortened: as §1

ETV2 = biological target: T10, ETV2 (Homo sapiens, UniProt O00321 1-342); conditions: protein: recombinant; tags: N-terminal GST; dsDNA, one strand shown
T10 sequence: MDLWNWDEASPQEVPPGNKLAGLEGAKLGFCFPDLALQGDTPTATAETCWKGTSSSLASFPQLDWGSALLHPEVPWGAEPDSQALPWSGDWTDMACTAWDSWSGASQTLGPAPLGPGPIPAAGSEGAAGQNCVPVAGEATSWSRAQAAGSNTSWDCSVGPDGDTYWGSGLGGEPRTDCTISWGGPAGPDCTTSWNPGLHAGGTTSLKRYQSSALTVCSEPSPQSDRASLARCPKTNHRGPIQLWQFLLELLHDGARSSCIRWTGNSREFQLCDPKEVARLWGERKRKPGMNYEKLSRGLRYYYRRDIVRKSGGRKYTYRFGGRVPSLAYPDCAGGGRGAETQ
Procedure, shortened: as §1

ELF3 = biological target: T11, ELF3 (Homo sapiens, UniProt P78545 1-371); conditions: protein: recombinant; tags: N-terminal GST; dsDNA, one strand shown
T11 sequence: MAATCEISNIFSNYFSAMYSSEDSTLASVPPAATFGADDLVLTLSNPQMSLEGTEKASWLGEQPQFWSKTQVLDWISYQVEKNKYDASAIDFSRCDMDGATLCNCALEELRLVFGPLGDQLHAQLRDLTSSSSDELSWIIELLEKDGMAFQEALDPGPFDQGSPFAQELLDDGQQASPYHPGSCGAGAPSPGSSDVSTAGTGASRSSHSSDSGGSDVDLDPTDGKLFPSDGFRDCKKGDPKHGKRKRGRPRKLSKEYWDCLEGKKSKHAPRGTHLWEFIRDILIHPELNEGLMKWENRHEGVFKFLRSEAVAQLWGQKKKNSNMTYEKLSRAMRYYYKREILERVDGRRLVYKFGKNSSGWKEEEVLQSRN
Procedure, shortened: as §1

CRX = CRX (Homo sapiens, UniProt O43186 1-299); conditions: protein: recombinant; tags: N-terminal GST; dsDNA, one strand shown
Procedure, shortened: as §1

ETV1 = ETV1 (Homo sapiens, UniProt P50549 1-477); conditions: protein: recombinant; tags: N-terminal GST; dsDNA, one strand shown
Procedure, shortened: as §1

SPIB, sequence (Q01892 whole entry): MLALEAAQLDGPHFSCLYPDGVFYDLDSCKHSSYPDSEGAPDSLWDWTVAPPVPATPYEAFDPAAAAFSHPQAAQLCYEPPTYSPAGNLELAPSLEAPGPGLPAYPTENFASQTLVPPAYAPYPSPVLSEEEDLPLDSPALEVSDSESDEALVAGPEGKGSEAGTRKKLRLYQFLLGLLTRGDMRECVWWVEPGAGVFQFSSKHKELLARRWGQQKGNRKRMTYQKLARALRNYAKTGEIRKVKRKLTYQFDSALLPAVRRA
HSF1, sequence (Q00613 whole entry): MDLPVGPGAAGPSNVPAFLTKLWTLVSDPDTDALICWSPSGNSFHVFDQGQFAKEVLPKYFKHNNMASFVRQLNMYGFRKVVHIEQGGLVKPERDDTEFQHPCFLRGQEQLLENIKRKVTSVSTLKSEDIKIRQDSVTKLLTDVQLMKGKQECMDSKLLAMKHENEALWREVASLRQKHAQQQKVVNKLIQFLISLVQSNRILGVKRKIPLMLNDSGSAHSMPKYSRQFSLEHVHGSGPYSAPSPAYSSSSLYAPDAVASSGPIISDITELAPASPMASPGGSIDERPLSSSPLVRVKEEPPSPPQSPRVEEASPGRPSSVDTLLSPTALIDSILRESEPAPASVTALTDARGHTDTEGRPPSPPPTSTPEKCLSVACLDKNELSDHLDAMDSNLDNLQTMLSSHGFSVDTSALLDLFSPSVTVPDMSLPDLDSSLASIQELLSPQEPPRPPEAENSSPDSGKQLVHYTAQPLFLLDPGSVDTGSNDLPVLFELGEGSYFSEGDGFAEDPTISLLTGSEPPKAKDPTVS
ELF4, sequence (Q99607 whole entry): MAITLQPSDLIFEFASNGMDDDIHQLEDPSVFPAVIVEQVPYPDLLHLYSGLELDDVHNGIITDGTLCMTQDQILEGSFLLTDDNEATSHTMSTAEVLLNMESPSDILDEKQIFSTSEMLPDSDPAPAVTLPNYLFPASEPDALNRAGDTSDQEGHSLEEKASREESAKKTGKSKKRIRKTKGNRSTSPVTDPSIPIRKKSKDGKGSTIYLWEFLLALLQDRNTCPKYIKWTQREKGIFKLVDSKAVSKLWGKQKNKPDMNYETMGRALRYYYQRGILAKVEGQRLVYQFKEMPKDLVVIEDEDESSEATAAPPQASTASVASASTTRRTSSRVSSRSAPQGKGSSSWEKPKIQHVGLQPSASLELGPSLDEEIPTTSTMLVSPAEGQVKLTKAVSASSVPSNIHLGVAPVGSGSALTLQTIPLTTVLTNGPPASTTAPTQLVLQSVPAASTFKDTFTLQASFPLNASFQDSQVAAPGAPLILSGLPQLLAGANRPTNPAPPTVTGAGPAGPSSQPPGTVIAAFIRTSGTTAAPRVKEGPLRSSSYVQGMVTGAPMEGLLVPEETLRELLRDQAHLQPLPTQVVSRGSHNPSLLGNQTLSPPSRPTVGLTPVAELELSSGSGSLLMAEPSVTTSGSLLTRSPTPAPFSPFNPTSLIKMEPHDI
ETV5, sequence (P41161 whole entry): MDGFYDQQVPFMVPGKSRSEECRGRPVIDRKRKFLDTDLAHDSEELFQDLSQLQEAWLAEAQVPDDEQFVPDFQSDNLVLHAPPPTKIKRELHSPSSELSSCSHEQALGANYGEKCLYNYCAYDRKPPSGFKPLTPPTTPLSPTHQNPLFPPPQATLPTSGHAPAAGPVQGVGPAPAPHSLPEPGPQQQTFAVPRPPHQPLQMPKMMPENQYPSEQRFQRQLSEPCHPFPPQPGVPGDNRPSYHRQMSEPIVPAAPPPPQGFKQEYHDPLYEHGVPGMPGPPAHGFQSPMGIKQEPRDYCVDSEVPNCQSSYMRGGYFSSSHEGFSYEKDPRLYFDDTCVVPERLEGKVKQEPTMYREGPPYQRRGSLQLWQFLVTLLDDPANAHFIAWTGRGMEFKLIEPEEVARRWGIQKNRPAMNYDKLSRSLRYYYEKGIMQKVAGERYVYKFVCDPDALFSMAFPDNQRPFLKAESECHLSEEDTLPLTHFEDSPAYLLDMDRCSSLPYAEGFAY
ELF1, sequence (P32519 whole entry): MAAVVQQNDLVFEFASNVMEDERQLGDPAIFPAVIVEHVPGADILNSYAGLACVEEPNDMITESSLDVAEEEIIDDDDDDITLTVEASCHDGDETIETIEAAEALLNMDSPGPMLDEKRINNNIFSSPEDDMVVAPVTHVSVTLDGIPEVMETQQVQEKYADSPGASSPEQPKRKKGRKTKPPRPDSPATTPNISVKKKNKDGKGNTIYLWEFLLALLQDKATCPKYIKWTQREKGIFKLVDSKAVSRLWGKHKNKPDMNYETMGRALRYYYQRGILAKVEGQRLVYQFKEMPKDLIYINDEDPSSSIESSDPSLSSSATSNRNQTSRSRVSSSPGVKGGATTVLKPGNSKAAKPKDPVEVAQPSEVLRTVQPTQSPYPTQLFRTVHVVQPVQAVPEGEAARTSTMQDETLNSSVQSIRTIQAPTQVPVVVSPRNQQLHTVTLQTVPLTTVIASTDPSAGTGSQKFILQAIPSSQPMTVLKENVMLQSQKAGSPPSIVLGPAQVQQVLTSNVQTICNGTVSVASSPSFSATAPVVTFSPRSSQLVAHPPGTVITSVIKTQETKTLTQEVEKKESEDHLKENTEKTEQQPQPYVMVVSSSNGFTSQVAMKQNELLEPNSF
CRX, sequence (O43186 whole entry): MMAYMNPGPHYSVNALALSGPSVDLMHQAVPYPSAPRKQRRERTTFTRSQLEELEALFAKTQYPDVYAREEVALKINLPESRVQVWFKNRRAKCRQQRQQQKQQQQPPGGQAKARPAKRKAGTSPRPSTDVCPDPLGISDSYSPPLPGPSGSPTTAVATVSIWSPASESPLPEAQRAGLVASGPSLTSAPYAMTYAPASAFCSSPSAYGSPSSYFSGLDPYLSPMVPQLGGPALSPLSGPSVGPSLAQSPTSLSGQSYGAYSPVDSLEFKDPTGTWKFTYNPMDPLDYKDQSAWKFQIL
ETV1, sequence (P50549 whole entry): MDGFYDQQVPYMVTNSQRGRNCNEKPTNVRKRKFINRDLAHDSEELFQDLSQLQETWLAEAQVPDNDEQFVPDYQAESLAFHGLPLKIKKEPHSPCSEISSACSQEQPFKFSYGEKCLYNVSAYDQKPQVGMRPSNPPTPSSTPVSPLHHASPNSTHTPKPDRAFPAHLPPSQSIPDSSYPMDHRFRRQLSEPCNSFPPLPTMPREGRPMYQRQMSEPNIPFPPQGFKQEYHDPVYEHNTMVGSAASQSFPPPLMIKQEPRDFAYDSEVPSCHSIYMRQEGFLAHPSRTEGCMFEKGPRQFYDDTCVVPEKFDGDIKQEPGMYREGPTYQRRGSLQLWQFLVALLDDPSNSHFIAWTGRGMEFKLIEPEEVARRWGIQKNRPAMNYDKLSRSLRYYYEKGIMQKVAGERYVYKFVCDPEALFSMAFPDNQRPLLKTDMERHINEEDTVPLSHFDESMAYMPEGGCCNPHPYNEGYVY

In the case of TACCAT, the binding signal (FLI1) was 1.22 fold enrichment (6-mer frequency, TF over GST control), the binding signal (ELK1) was 1.09 fold enrichment (6-mer frequency, TF over GST control) and the binding signal (GABPA) was 1.19 fold enrichment (6-mer frequency, TF over GST control). For the same sequence, the binding signal (ERG) was 1.17 fold enrichment (6-mer frequency, TF over GST control), the binding signal (ELF1) was 1.23 fold enrichment (6-mer frequency, TF over GST control) and the binding signal (EHF) was 1.11 fold enrichment (6-mer frequency, TF over GST control). For the same sequence, the binding signal (SPI1) was 1.15 fold enrichment (6-mer frequency, TF over GST control), the binding signal (SPIB) was 1.21 fold enrichment (6-mer frequency, TF over GST control) and the binding signal (ELK3) was 1.21 fold enrichment (6-mer frequency, TF over GST control). The binding signal (FEV) was 1.14 fold enrichment (6-mer frequency, TF over GST control), the binding signal (ETV5) was 1.13 fold enrichment (6-mer frequency, TF over GST control) and the binding signal (HSF1) was 1.14 fold enrichment (6-mer frequency, TF over GST control). For the same sequence, the binding signal (SPIC) was 1.11 fold enrichment (6-mer frequency, TF over GST control), the binding signal (ELF4) was 1.22 fold enrichment (6-mer frequency, TF over GST control) and the binding signal (ELK4) was 1.27 fold enrichment (6-mer frequency, TF over GST control). For the same sequence, the binding signal (ETV2) was 1.15 fold enrichment (6-mer frequency, TF over GST control), the binding signal (ELF3) was 1.16 fold enrichment (6-mer frequency, TF over GST control) and the binding signal (CRX) was 1.23 fold enrichment (6-mer frequency, TF over GST control). The binding signal (ETV1) was 1.2 fold enrichment (6-mer frequency, TF over GST control).
